Laboratory results as given in the supplement of paper PMC6555819.

What was measured:
Assay in all cases: PBM binding z-score (relative to random genomic background probes); higher = stronger binding; sequences stand for … in GC…GCGATTGACAGCGTAGAATGAAGG
[1] = system: PPARg:RXRa DBDmut IVT, anti-RXR (DBD mutation: RXRa K156A/R161A, NR concentration 270 nM, RXRa partner concentration 90 nM)
Summary of the method: (§1)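 For binding z-scores, the reference was random background probes on custom Agilent 4×180K protein-binding microarrays. These arrays were incubated 1 h with ligand-free nuclear receptor dimers in PBS pH 7.4, 2% milk, 0.02% Triton X-100, 1 mM DTT, 0.2 mg/mL BSA and 0.4 mg/ml salmon testes DNA. Fluorescence was scanned after antibody detection of each partner (one per run) and regression-normalized.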

[2] = system: PPARg:RXRa IVT, anti-PPARg (NR concentration 270 nM, RXRa partner concentration 90 nM)
Summary of the method: as §1

[3] = system: PPARg DBDmut:RXRa IVT, anti-PPARg (DBD mutation: PPARg1 K132A/R137A, NR concentration 270 nM, RXRa partner concentration 90 nM)
Summary of the method: as §1

[4] = system: PPARg DBDmut IVT, anti-PPARg (DBD mutation: PPARg1 K132A/R137A, NR concentration 270 nM)
Summary of the method: as §1

[5] = system: PPARg homodimer (NR concentration 180 nM)
Summary of the method: as §1

[6] = system: PXR:RXRa (NR concentration 270 nM, RXRa partner concentration 90 nM)
Summary of the method: as §1

[7] = system: PXR homodimer (NR concentration 270 nM)
Summary of the method: as §1

[8] = system: RARa:RXR (NR concentration 270 nM, RXRa partner concentration 90 nM)
Summary of the method: as §1

[9] = system: RARa homodimer (NR concentration 270 nM)
Summary of the method: as §1

[10] = system: RARb:RXRa (NR concentration 270 nM, RXRa partner concentration 90 nM)
Summary of the method: as §1

[11] = system: RARb homodimer (NR concentration 270 nM)
Summary of the method: as §1

[12] = system: RARg:RXRa (NR concentration 270 nM, RXRa partner concentration 90 nM)
Summary of the method: as §1

[13] = system: RARg homodimer (NR concentration 270 nM)
Summary of the method: as §1

[14] = system: RXRa DBDmut IVT, anti-RXR (DBD mutation: RXRa K156A/R161A, NR concentration 90 nM)
Summary of the method: as §1

[15] = system: RXRa homodimer (NR concentration 180 nM)
Summary of the method: as §1

[16] = system: THRa:RXRa (NR concentration 90 nM, RXRa partner concentration 90 nM)
Summary of the method: as §1

[17] = system: THRa homodimer (NR concentration 90 nM)
Summary of the method: as §1

[18] = system: VDR:RXRa (NR concentration 270 nM, RXRa partner concentration 90 nM)
Summary of the method: as §1

[19] = system: VDR homodimer (NR concentration 270 nM)
Summary of the method: as §1

Row | Sequence | PBM binding z-score [1] | PBM binding z-score [2] | PBM binding z-score [3] | PBM binding z-score [4] | PBM binding z-score [5] | PBM binding z-score [6] | PBM binding z-score [7] | PBM binding z-score [8] | PBM binding z-score [9] | PBM binding z-score [10] | PBM binding z-score [11] | PBM binding z-score [12] | PBM binding z-score [13] | PBM binding z-score [14] | PBM binding z-score [15] | PBM binding z-score [16] | PBM binding z-score [17] | PBM binding z-score [18] | PBM binding z-score [19]
1 | CCTACTGGGCCATCAGGTCATTGAGATCAACGTT | 4.42 | 4.78 | 0.317 | 0.581 | 1.13 | 2.08 | 2.14 | 2.31 | -0.158 | 2.22 | 2.68 | 2.15 | 2.06 | 0.124 | 1.43 | 3.28 | 2.88 | 3.41 | 1.89
2 | CTACCAAGGTGAACAAGGTCGTTTATTACTATTC | 2.67 | 2.5 | 0.494 | 0.322 | 1.29 | 3.07 | 2.38 | 2.12 | 0.698 | 2.26 | 2.34 | 1.72 | 1.55 | 2.29 | 1.77 | 3.26 | 2.33 | 6.54 | 3
3 | GCTTACGGGTCGAAGGTTATAGCATGAATAGAAT | 0.529 | 2.66 | 0.973 | 0.687 | 1.39 | 2.65 | -0.142 | 3.79 | -0.0107 | 1.49 | 0.86 | 2.31 | 1.28 | 0.891 | 3.72 | 1.55 | -0.161 | 2.02 | 0.682
4 | AATACAGGGTCTTCGTAGGCCAGAGTACGCACAG | 0.0875 | 0.764 | 0.236 | 0.68 | -0.584 | -0.0215 | -0.304 | 0.585 | 0.404 | 0.544 | 0.449 | 0.222 | 0.45 | 0.168 | 0.437 | 1.6 | -0.387 | 0.0684 | 0.396
5 | CGCACGAGGGCATGAGTTGATAGCAAATGCCGAT | 1.88 | 1.02 | -0.109 | -0.507 | 0.288 | 0.438 | -0.109 | 0.296 | -0.714 | 2.09 | 1.2 | 1.1 | 1.72 | 2.41 | 0.956 | 1.3 | 0.0381 | 1.27 | 1.63
6 | TGAAAGAGGTTAAAGATCAGGGAACGTGGCGTCG | 0.975 | 2 | 0.776 | -0.385 | 1.36 | 2.29 | 0.0556 | 3.68 | 0.0643 | 2.67 | 1.1 | 2.9 | 1.68 | 0.56 | 4.19 | 1.63 | -0.693 | 1.82 | 0.28
7 | ATCTCTAGGTAACAATTTCAGTGAAAGAGAGGAC | 3.38 | 2.8 | 1.3 | 1.6 | 0.669 | 0.204 | 0.98 | 0.221 | 1.81 | 0.518 | 0.316 | 0.547 | 0.814 | 0.235 | 0.51 | 1.06 | 0.784 | 0.483 | 0.542
8 | TTACCAAGGTGAAAGGTGGTTGATGCACGCCTTG | 3.12 | 3.55 | -0.573 | -0.258 | 0.847 | 0.419 | -0.541 | 1.35 | 0.211 | 1.5 | 0.622 | 0.898 | 0.626 | -0.437 | 1.61 | 1.73 | 0.529 | 0.184 | -0.166
9 | CTACCAAGATGAACAAGGTCGTTGATTACTATTC | 0.459 | 0.305 | 0.173 | 0.136 | 0.792 | 1.53 | 1.73 | 1.45 | 1.7 | 0.656 | 1.24 | 0.579 | 0.551 | 1.52 | 0.837 | 1.77 | 1.54 | 2.52 | 2.53
10 | CTTCCAAGGTCAGAGAGGTCAGTGAATGCCGAGT | 2.81 | 3.44 | -0.247 | 0.0425 | 3.75 | 5.75 | 11.5 | 4.71 | 1.5 | 5.27 | 5.27 | 6.1 | 7.29 | 2.97 | 5.22 | 4.3 | 2.74 | 7.43 | 5.58
11 | CGTCCAACGTCAAAGGTCAGTGAAGAGATGACGG | -0.294 | 1.63 | -0.376 | -0.0246 | 3.55 | 3.58 | 0.376 | 5.04 | 1.79 | 4.24 | 4.22 | 4.66 | 5.08 | 0.458 | 5.09 | 2.5 | 0.106 | 2.8 | 0.685
12 | TCTTGTAGATCAAGCATGTTAAGAAAGCCTGAGT | 1.83 | 0.509 | 0.824 | -0.00587 | -0.0678 | 0.378 | 0.162 | 0.466 | 0.241 | -0.0485 | -0.365 | -0.147 | -0.0954 | 0.943 | 0.122 | -0.0977 | -0.856 | 0.348 | 0.128
13 | GGAACGAGGACATTCGAGTTGATAGCATGGCGAT | 0.421 | 0.192 | -0.159 | -0.578 | -0.204 | 0.468 | 0.409 | 0.177 | -0.136 | 0.344 | -0.261 | 0.285 | 0.773 | 2.25 | 0.11 | 2.2 | 0.823 | 0.922 | 1.65
14 | ATCTCTAGGTAAGCCTCAGTTCAGTGAAGAACGC | 2.22 | 1.13 | -0.0785 | 0.191 | 0.657 | 1.23 | 0.98 | 0.356 | 0.375 | 0.44 | 0.726 | 0.273 | 0.0936 | 0.247 | 0.103 | 0.985 | 1.15 | 0.546 | 1.21
15 | CGTCCAAGGTCAGAGGAGGTCAGTGAAGACAGAT | 1.93 | 3.41 | 0.0529 | -0.477 | 3.97 | 6.58 | 2.7 | 5.37 | 1.91 | 5.22 | 5.15 | 6.03 | 6.88 | 2.36 | 5.13 | 5.09 | 2.8 | 5.98 | 3.43
